{
  "source": "PubChem BioAssay",
  "note": "Values without a mark were called inactive.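 The calls were made as follows, unless noted: active = Her2 level under about 52% in both replicate screens, with viability over 70% of control (limit read from the data); inconclusive = Her2 under the limit in one screen only, or viability under 70%; inactive = Her2 level above the set limit.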",
  "data": [
    {"target": "Receptor tyrosine-protein kinase erbB-2 (Homo sapiens) (UniProt P04626)", "sequence (P04626 whole entry, looked up)": "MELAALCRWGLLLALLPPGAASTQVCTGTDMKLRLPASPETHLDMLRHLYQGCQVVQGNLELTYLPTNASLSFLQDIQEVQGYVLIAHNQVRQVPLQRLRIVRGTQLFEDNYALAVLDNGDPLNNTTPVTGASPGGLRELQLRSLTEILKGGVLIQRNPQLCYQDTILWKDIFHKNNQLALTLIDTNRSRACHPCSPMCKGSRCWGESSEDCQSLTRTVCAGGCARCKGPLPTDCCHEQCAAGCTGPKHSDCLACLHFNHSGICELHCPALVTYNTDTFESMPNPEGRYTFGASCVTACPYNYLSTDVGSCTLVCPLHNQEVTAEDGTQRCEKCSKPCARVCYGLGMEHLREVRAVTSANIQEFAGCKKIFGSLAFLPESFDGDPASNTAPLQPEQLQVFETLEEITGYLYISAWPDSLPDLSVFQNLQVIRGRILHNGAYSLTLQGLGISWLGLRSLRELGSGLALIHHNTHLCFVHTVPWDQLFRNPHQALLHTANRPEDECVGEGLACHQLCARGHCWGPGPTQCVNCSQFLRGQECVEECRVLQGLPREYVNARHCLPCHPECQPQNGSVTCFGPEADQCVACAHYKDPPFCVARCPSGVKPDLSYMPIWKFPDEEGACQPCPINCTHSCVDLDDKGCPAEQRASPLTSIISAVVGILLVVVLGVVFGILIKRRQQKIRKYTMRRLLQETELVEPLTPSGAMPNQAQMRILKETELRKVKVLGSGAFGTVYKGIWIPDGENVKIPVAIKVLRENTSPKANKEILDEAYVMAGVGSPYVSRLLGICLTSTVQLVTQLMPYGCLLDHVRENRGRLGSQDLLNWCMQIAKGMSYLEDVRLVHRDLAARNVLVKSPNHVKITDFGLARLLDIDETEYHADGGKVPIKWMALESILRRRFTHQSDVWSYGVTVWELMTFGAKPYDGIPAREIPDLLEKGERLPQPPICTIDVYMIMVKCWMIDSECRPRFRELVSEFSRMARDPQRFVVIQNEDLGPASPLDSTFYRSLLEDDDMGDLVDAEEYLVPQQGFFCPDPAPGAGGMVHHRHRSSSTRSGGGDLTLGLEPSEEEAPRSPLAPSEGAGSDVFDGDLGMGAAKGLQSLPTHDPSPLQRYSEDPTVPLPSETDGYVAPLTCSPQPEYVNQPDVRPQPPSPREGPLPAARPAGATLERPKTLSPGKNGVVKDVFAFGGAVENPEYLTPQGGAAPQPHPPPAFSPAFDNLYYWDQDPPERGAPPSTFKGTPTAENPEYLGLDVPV", "experiment": "reducers of endogenous Her2 protein level, primary screen, SKBR3 breast tumor cells, AlphaScreen, ATP viability (AID 461);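 also: lower value means less Her2 protein in the cells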", "conditions": "18-24 h, at 10 µM, active compounds read low", "units": {"Her2 level": "%"}, "values": [
      {"smiles": "CCOC(=O)c1ccc(NS(=O)(=O)c2ccc3c(c2)oc(=O)n3C)cc1", "Her2 level": 118},
      {"smiles": "O=C(Nc1ccc2c(c1)OCCO2)NC1CCCCC1", "Her2 level": 98.5},
      {"smiles": "O=C(CSc1nnnn1-c1ccccc1Cl)Nc1ccc2c(c1)OCCO2", "Her2 level": 96},
      {"smiles": "COc1ccc(-c2nc(CSCC(=O)NCc3ccc4c(c3)OCO4)c(C)o2)cc1OC", "Her2 level": 108},
      {"smiles": "Cc1cnc(NC(=O)CSc2nnc(COc3c(C)cccc3C)o2)s1", "Her2 level": 102},
      {"smiles": "Cc1cccc(C2CC(c3ccccc3)Nc3nc(N)nn32)c1", "note": "(stereo not given)", "Her2 level": 94.5},
      {"smiles": "CCc1ccccc1N1CC23C=CC(O2)C(C(=O)O)C3C1=O", "note": "(stereo not given)", "Her2 level": 93.5},
      {"smiles": "CCOC(=O)C1CCN(Cc2ccc(F)c(Br)c2)CC1", "Her2 level": 118},
      {"smiles": "CCOc1ccccc1N1Cc2cc(C)c(C)cc2C1", "Her2 level": 104},
      {"smiles": "CCN1CCN(C(CNC(=O)c2ccc3c(c2)OCO3)c2cccnc2)CC1", "note": "(stereo not given)", "Her2 level": 93},
      {"smiles": "O=C(NCCSc1c[nH]c2ccccc12)c1ccco1", "Her2 level": 93.5},
      {"smiles": "COCCNC(=O)CN(C)S(=O)(=O)c1ccc(Br)cc1", "Her2 level": 98},
      {"smiles": "COc1cc(C(=O)Nc2cccc(-c3nncn3C)c2)cc(OC)c1OC", "Her2 level": 110},
      {"smiles": "CN1CCN(Cc2nc3c(c(=O)n(C)c(=O)n3C)n2Cc2ccccc2Cl)CC1", "Her2 level": 97.5},
      {"smiles": "O=C(OCCN=C1NS(=O)(=O)c2ccccc21)C1CC(=O)N(c2ccc(Cl)cc2)C1", "note": "(stereo not given)", "Her2 level": 99.5},
      {"smiles": "COc1cccc2cc(C(=O)OC3CCN(C)CC3)c(=O)oc12", "Her2 level": 103},
      {"smiles": "Cc1cccc(N2C(=O)CC(N3CCN(c4cccc(C(F)(F)F)c4)CC3)C2=O)c1", "note": "(stereo not given)", "Her2 level": 74.5},
      {"smiles": "O=c1c2ccccc2nc2n1CCN2", "Her2 level": 95.5},
      {"smiles": "CCOC(=O)C1=C(C)Nc2nnnn2C1c1ccc(OC)c(Br)c1", "note": "(stereo not given)", "Her2 level": 106},
      {"smiles": "COc1ccc(-n2c(Cc3cccn3C)nnc2SCC(N)=O)cc1", "Her2 level": 95},
      {"smiles": "COc1ccccc1NC(=O)CSc1nnc(Cc2cccn2C)n1-c1ccc(F)cc1", "Her2 level": 86},
      {"smiles": "CC(=O)Nc1cccc(Oc2nc(C)cc(C)c2C#N)c1", "Her2 level": 106},
      {"smiles": "COc1ccc(CNC(=O)c2ccc(CN3CCOCC3)cc2)cc1", "Her2 level": 93.5},
      {"smiles": "Cc1cc(OCC(=O)NCCO)cc(C)c1Cl", "Her2 level": 120},
      {"smiles": "COc1ccc(C)cc1S(=O)(=O)N1CCN(S(=O)(=O)c2cc(C)ccc2OC)CC1", "Her2 level": 114},
      {"smiles": "CCCCC(NS(=O)(=O)c1ccc(OC)cc1)C(=O)O", "note": "(stereo not given)", "Her2 level": 108},
      {"smiles": "CCOc1ccc(Cn2nnc(C(=O)Nc3ccc(OC)cc3OC)c2N)cc1", "Her2 level": 102},
      {"smiles": "Cc1cc(C)c(NC(=O)CSc2nc3c(c(=O)n2C)SC(C)C3)c(C)c1", "note": "(stereo not given)", "Her2 level": 118},
      {"smiles": "COc1ccccc1N1C(=O)CCC1(C#N)c1ccccc1", "note": "(stereo not given)", "Her2 level": 102},
      {"smiles": "CCOc1ccc(N(CC(=O)NC2CCCC(C)C2C)S(=O)(=O)c2c(C)noc2C)cc1", "note": "(stereo not given)", "Her2 level": 81.5},
      {"smiles": "CCN1C(=O)c2ccccc2S(=O)(=O)c2ccc(C(=O)NCc3cccnc3)cc21", "Her2 level": 114},
      {"smiles": "Cc1ccc(C(=O)CC2(O)C(=O)N(C)c3ccc(Br)cc32)c(C)c1", "note": "(stereo not given)", "Her2 level": 88.5},
      {"smiles": "CCN1CCN(C(=O)c2cn(CC)c3ccc(S(=O)(=O)N(C)C)cc3c2=O)CC1", "Her2 level": 104},
      {"smiles": "COc1ccc(OC)c(NC(=O)CSc2nnc(Cc3cccn3C)n2-c2ccc(F)cc2)c1", "Her2 level": 90},
      {"smiles": "CCOc1ccc(-c2nnc(SCC(=O)N3CCN(c4ccccc4)CC3)o2)cc1", "Her2 level": 96},
      {"smiles": "COCCCN(C)C1CCN(C(=O)Nc2ccc(F)cc2)CC1", "Her2 level": 124},
      {"smiles": "COc1cccc(C2CC(=O)Nc3c2c(=O)n(C)c(=O)n3C)c1OC", "note": "(stereo not given)", "Her2 level": 101},
      {"smiles": "CCCC(=O)C1=C(N(C)c2ccccc2)CC(C)(C)C(C(=O)OC)C1=O", "note": "(stereo not given)", "Her2 level": 81},
      {"smiles": "CC(=O)N1c2c(cc(Br)cc2S(=O)(=O)NCC2COc3ccccc3O2)CC1C", "note": "(stereo not given)", "Her2 level": 85},
      {"smiles": "CCCCNC(=O)Cn1c(=O)n(C)c2ccccc21", "Her2 level": 96.5}
    ]},
    {"tested_on": "not listed separately", "experiment": "SK-BR-3 cell growth inhibitors, pilot screen, 24 h, human (AID 572;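 active = viability at or below 10% of carrier control in both of two separate runs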;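 also: compound exposure lasted between 18 and 24 h rather than exactly 24 h; 100% = carrier-treated control wells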)", "conditions": "SK-BR-3 viability, CellTiter-Glo luminescence, at 10 µM, active compounds read low", "units": {"viability": "%"}, "values": [
      {"smiles": "CCOC(=O)c1ccc(NS(=O)(=O)c2ccc3c(c2)oc(=O)n3C)cc1", "viability": 132},
      {"smiles": "O=C(Nc1ccc2c(c1)OCCO2)NC1CCCCC1", "viability": 126},
      {"smiles": "O=C(CSc1nnnn1-c1ccccc1Cl)Nc1ccc2c(c1)OCCO2", "viability": 91.5},
      {"smiles": "COc1ccc(-c2nc(CSCC(=O)NCc3ccc4c(c3)OCO4)c(C)o2)cc1OC", "viability": 98},
      {"smiles": "Cc1cnc(NC(=O)CSc2nnc(COc3c(C)cccc3C)o2)s1", "viability": 83},
      {"smiles": "Cc1cccc(C2CC(c3ccccc3)Nc3nc(N)nn32)c1", "note": "(stereo not given)", "viability": 92},
      {"smiles": "CCc1ccccc1N1CC23C=CC(O2)C(C(=O)O)C3C1=O", "note": "(stereo not given)", "viability": 102},
      {"smiles": "CCOC(=O)C1CCN(Cc2ccc(F)c(Br)c2)CC1", "viability": 122},
      {"smiles": "CCOc1ccccc1N1Cc2cc(C)c(C)cc2C1", "viability": 92.5},
      {"smiles": "CCN1CCN(C(CNC(=O)c2ccc3c(c2)OCO3)c2cccnc2)CC1", "note": "(stereo not given)", "viability": 89.5},
      {"smiles": "O=C(NCCSc1c[nH]c2ccccc12)c1ccco1", "viability": 112},
      {"smiles": "COCCNC(=O)CN(C)S(=O)(=O)c1ccc(Br)cc1", "viability": 113},
      {"smiles": "COc1cc(C(=O)Nc2cccc(-c3nncn3C)c2)cc(OC)c1OC", "viability": 102},
      {"smiles": "CN1CCN(Cc2nc3c(c(=O)n(C)c(=O)n3C)n2Cc2ccccc2Cl)CC1", "viability": 80.5},
      {"smiles": "O=C(OCCN=C1NS(=O)(=O)c2ccccc21)C1CC(=O)N(c2ccc(Cl)cc2)C1", "note": "(stereo not given)", "viability": 114},
      {"smiles": "COc1cccc2cc(C(=O)OC3CCN(C)CC3)c(=O)oc12", "viability": 96},
      {"smiles": "Cc1cccc(N2C(=O)CC(N3CCN(c4cccc(C(F)(F)F)c4)CC3)C2=O)c1", "note": "(stereo not given)", "viability": 94.5},
      {"smiles": "O=c1c2ccccc2nc2n1CCN2", "viability": 84},
      {"smiles": "CCOC(=O)C1=C(C)Nc2nnnn2C1c1ccc(OC)c(Br)c1", "note": "(stereo not given)", "viability": 106},
      {"smiles": "COc1ccc(-n2c(Cc3cccn3C)nnc2SCC(N)=O)cc1", "viability": 94.5},
      {"smiles": "COc1ccccc1NC(=O)CSc1nnc(Cc2cccn2C)n1-c1ccc(F)cc1", "viability": 96.5},
      {"smiles": "CC(=O)Nc1cccc(Oc2nc(C)cc(C)c2C#N)c1", "viability": 96.5},
      {"smiles": "COc1ccc(CNC(=O)c2ccc(CN3CCOCC3)cc2)cc1", "viability": 116},
      {"smiles": "Cc1cc(OCC(=O)NCCO)cc(C)c1Cl", "viability": 99},
      {"smiles": "COc1ccc(C)cc1S(=O)(=O)N1CCN(S(=O)(=O)c2cc(C)ccc2OC)CC1", "viability": 110},
      {"smiles": "CCCCC(NS(=O)(=O)c1ccc(OC)cc1)C(=O)O", "note": "(stereo not given)", "viability": 110},
      {"smiles": "CCOc1ccc(Cn2nnc(C(=O)Nc3ccc(OC)cc3OC)c2N)cc1", "viability": 96.5},
      {"smiles": "Cc1cc(C)c(NC(=O)CSc2nc3c(c(=O)n2C)SC(C)C3)c(C)c1", "note": "(stereo not given)", "viability": 93.5},
      {"smiles": "COc1ccccc1N1C(=O)CCC1(C#N)c1ccccc1", "note": "(stereo not given)", "viability": 97},
      {"smiles": "CCOc1ccc(N(CC(=O)NC2CCCC(C)C2C)S(=O)(=O)c2c(C)noc2C)cc1", "note": "(stereo not given)", "viability": 89.5},
      {"smiles": "CCN1C(=O)c2ccccc2S(=O)(=O)c2ccc(C(=O)NCc3cccnc3)cc21", "viability": 95.5},
      {"smiles": "Cc1ccc(C(=O)CC2(O)C(=O)N(C)c3ccc(Br)cc32)c(C)c1", "note": "(stereo not given)", "viability": 85},
      {"smiles": "CCN1CCN(C(=O)c2cn(CC)c3ccc(S(=O)(=O)N(C)C)cc3c2=O)CC1", "viability": 85.5},
      {"smiles": "COc1ccc(OC)c(NC(=O)CSc2nnc(Cc3cccn3C)n2-c2ccc(F)cc2)c1", "viability": 81},
      {"smiles": "CCOc1ccc(-c2nnc(SCC(=O)N3CCN(c4ccccc4)CC3)o2)cc1", "viability": 103},
      {"smiles": "COCCCN(C)C1CCN(C(=O)Nc2ccc(F)cc2)CC1", "viability": 106},
      {"smiles": "COc1cccc(C2CC(=O)Nc3c2c(=O)n(C)c(=O)n3C)c1OC", "note": "(stereo not given)", "viability": 98.5},
      {"smiles": "CCCC(=O)C1=C(N(C)c2ccccc2)CC(C)(C)C(C(=O)OC)C1=O", "note": "(stereo not given)", "viability": 95},
      {"smiles": "CC(=O)N1c2c(cc(Br)cc2S(=O)(=O)NCC2COc3ccccc3O2)CC1C", "note": "(stereo not given)", "viability": 97.5},
      {"smiles": "CCCCNC(=O)Cn1c(=O)n(C)c2ccccc21", "viability": 105}
    ]}
  ]
}
